Measurements from PubChem BioAssay (Tox21).
A number with no mark means an inactive call. Inconclusive results are not listed. Entries that show only a call come without a potency. Activity calls are given as the source filed them. Unless noted, calls come from the whole dose curve; as a rule, active = well fitted curve in the direction sought with a large enough effect in the repeat runs; inconclusive = weak or mixed curves; inactive = no such curve, though single readings can be large; an effect the other way counts as inactive or inconclusive.

Assays:
[1] = qHTS assay to identify small molecule agonists of the hypoxia (HIF-1) signaling pathway - cell viability counter screen (AID 1224844; calls by dose curve; note: nearly all actives have a fitted effect of over 50% in size)
In short: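 Cytotoxicity measured by CellTiter-Glo ATP luminescence in the wells also read for beta-lactamase signal. Cells were HRE-bla ME-180 (2,000/well, 0.5% dialyzed FBS), exposed to compounds for 17 h at 37C.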

[2] = qHTS assay to identify small molecule agonists of H2AX (AID 1224845; active = well fitted activation curve with a large enough effect in the signal ratio in the repeat runs, not every such curve was filed as active; the % refers to the signal ratio)
In short: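 Phospho-H2AX Ser139 measured by HTRF (ex 320 nm; em 665 and 620 nm) after 24 hr antibody incubation. Compounds, 15 concentrations, 0.76% DMSO, were applied to CHO-K1 cells for 3hr at 37C before lysis.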

[3] = qHTS assay to identify small molecule agonists of the hypoxia (HIF-1) signaling pathway (AID 1224846; active = well fitted activation curve with a large enough effect in the signal ratio in the repeat runs, not every such curve was filed as active; the % refers to the signal ratio)
In short: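 Compounds added to ME-180 cells carrying hypoxia-response-element beta-lactamase reporter (0.5% dialyzed FBS, 5 h preplating), 17 h at 37C; agonist activity detected by CCF4-AM B/G FRET read-out.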

[4] = qHTS assay to identify small molecule agonists of H2AX - cell viability counter screen (AID 1224847; calls by dose curve;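 note: wild-type CHO-K1 cells; top concentration of the series differs between compounds; nearly all actives have a fitted effect of over 30% in size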)
In short: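 CHO-K1 cells plated overnight at 37C, then exposed 3 h at 37C to compounds at 15 concentrations (0.76% DMSO final). Viability by CellTiter-Glo luminescence after 30 min at room temperature.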

[5] = qHTS RealTime-Glo MT Cell Viability Assay in HepG2 cells - 24 hour (AID 1224867); note: nearly all actives have a fitted effect of over 50% in size
In short: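 Tox21 10K library screened in qHTS format on HepG2 cells carrying RealTime-Glo reagents. Compounds were added after a 5 h preincubation, and the luminescent signal from continuous culture was measured repeatedly during 40 h treatment.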

[6] = qHTS RealTime-Glo MT Cell Viability Assay in HEK293 cells - 32 hour (AID 1224868); note: nearly all actives have a fitted effect of over 50% in size; note: potency is the fitted concentration of half-maximal effect; for activity change, negative = cytotoxic: top concentration of the series differs between compounds
In short: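 Luminescence generated by NanoLuc from substrate produced by living HEK293 cells served as the viability signal. Each value reflects the reading at its stated time point during continuous 40 h compound exposure at 37 C.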

[7] = A CellTox Green Cytotoxicity Assay to monitor cytotoxicity in HEK293 cells - 0 hour (AID 1224869); note: nearly all actives have a fitted effect of over 50% in size
In short: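 Fluorescence from a DNA-binding dye excluded by viable cells was measured repeatedly in the same HEK293 wells (600 cells/well) during continuous compound exposure at 37 C. Each assay gives one read point: 0, 8, 16, 24, 32 or 40 h.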

[8] = qHTS RealTime-Glo MT Cell Viability Assay in HepG2 cells - 40 hour (AID 1224870); note: nearly all actives have a fitted effect of over 50% in size
In short: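 Real-time viability: cells seeded at 600 per well together with NanoLuc and cell-permeant prosubstrate, compounds added after 5 h incubation. Luminescence tracked at 0, 8, 16, 24, 32 and 40 h of exposure.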

| SMILES | Potency [1] | Potency [2] | outcome [3] | Potency [4] | Potency [5] | Potency [6] | Potency [7] | Potency [8] | activity change, negative = cytotoxicity [1] | activation (H2AX phosphorylation) [2] | activation [3] | activity change, negative = cytotoxicity [4] | activity change, negative = cytotoxicity [5] | cytotoxicity [7] | activity change, negative = cytotoxic [8] |
| --- | --- | --- | --- | --- | --- | --- | --- | --- | --- | --- | --- | --- | --- | --- | --- |
| CCOC(=O)NC(O)C(Cl)(Cl)Cl (stereo unspecified) | inactive | inactive | inactive | inactive | inactive | inactive | inactive | inactive | – | – | – | – | – | – | – |
| CCCCC#N | inactive | inactive | inactive | inactive | inactive | inactive | inactive | inactive | – | – | – | – | – | – | – |
| CC(C)(C)c1ccc(CCOc2ncnc3ccccc23)cc1 | inactive | inactive | inactive | inactive | inactive | inactive | inactive | inactive | – | – | – | – | – | – | – |
| CCCBr | inactive | inactive | inactive | inactive | inactive | inactive | inactive | inactive | – | – | – | – | – | – | – |
| CCOP(=O)(O)C(N)=O | inactive | inactive | inactive | inactive | inactive | inactive | inactive | inactive | – | – | – | – | – | – | – |
| CON(C)C(=O)Nc1ccc(Cl)cc1 | inactive | inactive | inactive | inactive | inactive | inactive | inactive | inactive | – | – | – | – | – | – | – |
| SCc1ccccc1 | inactive | inactive | inactive | inactive | inactive | inactive | inactive | inactive | – | – | – | – | – | – | – |
| CC(C)CCON=O | inactive | inactive | inactive | inactive | inactive | inactive | inactive | inactive | – | – | – | – | – | – | – |
| NC(=O)CF | inactive | inactive | inactive | inactive | inactive | inactive | inactive | inactive | – | – | – | – | – | – | – |
| O=C(NC(=O)c1cc(F)c(F)cc1Cl)Nc1cc(F)ccc1N1CCC(C(=O)O)CC1 | inactive | inactive | inactive | inactive | inactive | inactive | inactive | inactive | – | – | – | – | – | – | – |
| CCCCCCCCCCCCCCCl | inactive | inactive | inactive | inactive | inactive | inactive | inactive | inactive | – | – | – | – | – | – | – |
| CNC(=O)Oc1cccc(N=CN(C)C)c1 | inactive | inactive | inactive | inactive | inactive | inactive | inactive | inactive | – | – | – | – | – | – | – |
| FC(F)OC(F)(F)C(F)Cl (stereo unspecified) | inactive | inactive | inactive | inactive | inactive | inactive | inactive | inactive | – | – | – | – | – | – | – |
| OCCSSCCO | inactive | inactive | inactive | inactive | inactive | inactive | inactive | inactive | – | – | – | – | – | – | – |
| O=C(O)c1cc(I)cc(I)c1I | inactive | inactive | inactive | inactive | inactive | inactive | inactive | inactive | – | – | – | – | – | – | – |
| c1ccc2c(c1)-c1cccc3cccc-2c13 | inactive | inactive | inactive | inactive | inactive | inactive | inactive | inactive | – | – | – | – | – | – | – |
| OCCCl | inactive | inactive | inactive | inactive | inactive | inactive | inactive | inactive | – | – | – | – | – | – | – |
| CCCCCCCCCCCCN=C(N)N | – | – | – | – | – | 1.2 µM (active) | – | – | -8.49% [at 2.72 µM] | -1.39% [at 5.45 µM] | 0.622% [at 2.67 µM] | -0.757% [at 5.43 µM] | -4.51% [at 2.72 µM] | 9.65% [at 2.72 µM] | 1.81% [at 2.72 µM] |
| NC(=S)c1c(Cl)cccc1Cl | inactive | inactive | inactive | inactive | inactive | inactive | inactive | inactive | – | – | – | – | – | – | – |
| CN(C)N | inactive | inactive | inactive | inactive | inactive | inactive | inactive | inactive | – | – | – | – | – | – | – |
| CCOC(=O)C1OC1(C)c1ccccc1 (stereo unspecified) | inactive | inactive | inactive | inactive | inactive | inactive | inactive | inactive | – | – | – | – | – | – | – |
| COC(=O)C1(O)c2ccccc2-c2ccccc21 | inactive | inactive | inactive | inactive | inactive | inactive | inactive | inactive | – | – | – | – | – | – | – |
| CCCC1CCCCN1 (stereo unspecified) | inactive | inactive | inactive | inactive | inactive | inactive | inactive | inactive | – | – | – | – | – | – | – |
| Cc1ccc(N)c(C)c1 | inactive | inactive | inactive | inactive | inactive | inactive | inactive | inactive | – | – | – | – | – | – | – |
| O=C([O-])c1ccccn1.O=C([O-])c1ccccn1.O=C([O-])c1ccccn1.[Cr+3] | inactive | inactive | inactive | inactive | inactive | inactive | inactive | inactive | – | – | – | – | – | – | – |
| CN(C1CCCCC1)C1CCCCC1 | inactive | inactive | inactive | inactive | inactive | inactive | inactive | inactive | – | – | – | – | – | – | – |
| O=C(O)C(Cl)(Cl)Br | inactive | inactive | inactive | inactive | inactive | inactive | inactive | inactive | – | – | – | – | – | – | – |
